Assay outcomes deposited in PubChem BioAssay by Center for Chemical Genomics, University of Michigan.
The sample as a whole holds a higher share of hits than the screen did.
Dicer processing – blocks human Dicer maturation of pre-miR-21. z-score at 25 µM. AID 1347074. hit rate 6% among 47,000. cat-ELCCA pre-miR-21 Dicer processing, chemiluminescence; stronger effect = higher value; in the data active = z-score above about 3, passing the limit was not always enough;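 note: plate controls were vehicle for no effect and no enzyme for full effect; higher signal means more uncleaved substrate so more Dicer inhibition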
Target sequence (Q9UPY3 whole entry, looked up): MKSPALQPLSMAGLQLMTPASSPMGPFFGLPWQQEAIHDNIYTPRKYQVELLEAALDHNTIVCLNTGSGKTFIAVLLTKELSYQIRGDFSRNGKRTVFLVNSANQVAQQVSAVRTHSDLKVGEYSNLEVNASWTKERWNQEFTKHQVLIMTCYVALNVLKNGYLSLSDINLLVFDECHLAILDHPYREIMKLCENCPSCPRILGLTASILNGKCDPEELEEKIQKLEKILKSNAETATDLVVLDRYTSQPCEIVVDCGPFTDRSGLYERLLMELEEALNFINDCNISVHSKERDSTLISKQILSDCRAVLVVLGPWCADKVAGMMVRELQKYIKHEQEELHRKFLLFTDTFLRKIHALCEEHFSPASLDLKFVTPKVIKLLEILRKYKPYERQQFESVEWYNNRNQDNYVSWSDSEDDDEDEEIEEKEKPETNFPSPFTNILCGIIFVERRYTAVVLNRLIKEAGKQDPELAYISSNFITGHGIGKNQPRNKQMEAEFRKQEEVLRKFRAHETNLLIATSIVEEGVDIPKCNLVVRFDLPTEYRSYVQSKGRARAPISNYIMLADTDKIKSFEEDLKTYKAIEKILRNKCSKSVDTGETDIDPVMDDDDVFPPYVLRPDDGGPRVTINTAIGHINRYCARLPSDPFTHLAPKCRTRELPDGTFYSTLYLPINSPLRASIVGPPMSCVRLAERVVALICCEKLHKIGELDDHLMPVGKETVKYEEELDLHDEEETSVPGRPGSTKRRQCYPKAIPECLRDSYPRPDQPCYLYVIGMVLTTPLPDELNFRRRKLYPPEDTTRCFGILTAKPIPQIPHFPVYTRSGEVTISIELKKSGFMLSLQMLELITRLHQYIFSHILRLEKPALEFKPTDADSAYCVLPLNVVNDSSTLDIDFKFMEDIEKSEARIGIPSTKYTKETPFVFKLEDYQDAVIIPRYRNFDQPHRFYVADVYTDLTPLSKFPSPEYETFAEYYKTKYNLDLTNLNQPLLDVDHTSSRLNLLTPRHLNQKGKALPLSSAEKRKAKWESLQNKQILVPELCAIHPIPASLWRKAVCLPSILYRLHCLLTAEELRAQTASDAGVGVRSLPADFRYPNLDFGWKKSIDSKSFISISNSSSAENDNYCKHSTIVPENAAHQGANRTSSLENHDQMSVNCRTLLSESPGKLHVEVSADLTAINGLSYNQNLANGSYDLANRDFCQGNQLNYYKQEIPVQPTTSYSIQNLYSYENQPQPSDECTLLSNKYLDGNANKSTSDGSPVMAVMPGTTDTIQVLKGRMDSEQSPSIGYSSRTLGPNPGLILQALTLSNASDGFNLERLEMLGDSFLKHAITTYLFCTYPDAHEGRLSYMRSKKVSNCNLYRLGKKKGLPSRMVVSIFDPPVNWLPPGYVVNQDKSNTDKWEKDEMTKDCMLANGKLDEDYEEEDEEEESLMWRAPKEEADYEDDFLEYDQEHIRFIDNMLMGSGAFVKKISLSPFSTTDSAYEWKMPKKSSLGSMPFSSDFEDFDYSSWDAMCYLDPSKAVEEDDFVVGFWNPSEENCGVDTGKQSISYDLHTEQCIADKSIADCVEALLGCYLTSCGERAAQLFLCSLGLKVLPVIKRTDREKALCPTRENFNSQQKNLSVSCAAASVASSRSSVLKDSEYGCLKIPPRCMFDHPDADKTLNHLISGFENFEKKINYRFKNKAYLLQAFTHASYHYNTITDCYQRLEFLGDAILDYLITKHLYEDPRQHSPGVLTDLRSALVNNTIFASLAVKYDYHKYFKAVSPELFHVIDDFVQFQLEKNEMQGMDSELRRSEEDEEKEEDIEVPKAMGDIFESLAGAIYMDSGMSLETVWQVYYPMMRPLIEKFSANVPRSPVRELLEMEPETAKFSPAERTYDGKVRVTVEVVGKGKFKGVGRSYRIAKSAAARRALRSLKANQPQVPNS
Active calls of the source: *; ! = not active in a repeat.

SMILES	Dicer processing
CCOC(=O)c1nnn2c1nc(N1CCN(C)CC1)c1ccccc12	-0.68
COc1c(-c2ccccc2)oc2ccccc2c1=O	0.68
CNS(=O)(=O)c1cc(-c2nnc(Nc3ccc4c(c3)OCO4)c3ccccc23)ccc1C	4.8*
CCOC(=O)C1=C(Nc2ccc(OS(=O)(=O)c3ccc(Cl)cc3)cc2)C(=O)N(C(C)(C)C)C1	-0.34
CSc1n[nH]c(-c2ccco2)c1C#N	-0.93
CC(C)(C)OC(=O)N[C@@H](Cc1cccc(F)c1)C(=O)O	0.12
COC(=O)C1=C(C)NC2=C(C(=O)CC(C)(C)C2)C1c1ccccn1 (stereo not drawn)	0.16
FC(F)(F)C1=CC(c2ccc(Br)cc2)=NCCN1	3.6*
Cc1c(/C=N/Nc2c(Cl)cc(Cl)cc2Cl)sc2ccccc12	0.01
N#Cc1c(-c2ccccc2)[nH]c(SCc2ccccc2)nc1=S	0.36
N#Cc1c(Cl)cccc1NC1CCCCNC1=O (stereo not drawn)	0.47
O=S(=O)(CS(=O)(=O)Nc1nc2ccc(Cl)cc2s1)Nc1nc2ccc(Cl)cc2s1	0.06
Cn1cnnc1SCC(=O)N1c2ccccc2CCc2ccccc21	0.92
COc1ccccc1N1CCN(S(=O)(=O)c2ccccc2)CC1	0.58
NC1=NC(c2ccccc2)n2c(nc3ccccc32)N1 (stereo not drawn)	2.2
CC1CN=C(c2ccccc2)c2ccccc2C(=O)O1 (stereo not drawn)	-0.71
Cn1c(=O)c2c(nc(Cl)n2Cc2cccc(F)c2)n(C)c1=O	1
COc1ccccc1C(=O)NNc1ncccc1C(F)(F)F	2
CC(C(=O)c1ccccc1)C1(O)C(=O)N(C)c2ccccc21 (stereo not drawn)	-1.6
O=C(O)c1c(-c2ccccc2)c2oc3ccccc3c2[nH]c1=O	4.4*
N#CC(C#N)C(CC(=O)c1ccccc1)c1ccccc1 (stereo not drawn)	4.2*
CCCC(=O)n1c(=O)oc2cc(Br)ccc21	4*
CN(C)c1nc(-c2ccccc2)nc(-c2ccccc2)c1C#N	-0.97
CCS(=O)(=O)N1CCN(c2nc(-c3ccccc3)ns2)CC1	-0.23
CCCCCCCCNC(C)C(O)c1ccc(SC(C)C)cc1 (stereo not drawn)	33
SMILES	Dicer processing
CC1CN=C(N(C(=O)Nc2cccc(Cl)c2)c2ccc(Cl)cc2)S1 (stereo not drawn)	-0.78
Cc1nc2ccc(Oc3ccc4nc(C)[nH]c4c3)cc2[nH]1	-0.46
CC(C)(C)OC(=O)/C(C#N)=C/c1ccc(Cl)cc1	1
O=C1NNC(c2ccccc2)C1c1ccccc1 (stereo not drawn)	3.5*
CCSCCOC(=O)C1=C(C)NC2=C(C(=O)CCC2)C1c1ccc(OC)cc1OC (stereo not drawn)	0.01
Cc1ccc(S(=O)(=O)Nc2cc(C)c(O)c(Cl)c2)cc1	0.77
C=CCn1c(-c2cccs2)nc2ccccc21	125
CC1(C)CC(=O)C2=C(C1)Nc1ccccc1NC2c1cccs1 (stereo not drawn)	0.88
Cc1ccc2oc(-c3ccccc3)cc(=O)c2c1	4.7*
Cc1ccc(S(=O)(=O)NC(=O)Nc2nc(-c3ccc(C)c(Cl)c3)c(C)s2)cc1	-1.6
CCOC(=O)c1c(C)n(-c2ccccc2)c2ccc(OC)cc12	0.05
COc1ccc(C2CC(c3ccc(Cl)cc3)Nc3nc(N)nn32)cc1OC (stereo not drawn)	-1.2
COc1ccc2cc(-c3ccn[nH]3)ccc2c1	-1.1
CCOc1ccc2c(c1)C(=O)c1cc(OCC)ccc1-2	6.4
COc1ccc(C(C)C)cc1S(=O)(=O)Nc1ccc(Cl)cn1	0.52
O=c1[nH]c(CN2CCOCC2)nc2ccccc12	6.9*
COc1ccc2c(c1)[C@@H]1C=CC[C@@H]1[C@H](c1ccc(C(=O)O)cc1)N2	4.2*
O=C(c1ccccc1)n1nccc1C(c1ccccc1)c1ccccc1	0.72
CCCC(C(=O)O)N1C(=O)NC2NC(=O)NC21 (stereo not drawn)	3.4*
Cc1cc2n(n1)C(c1ccccc1F)Nc1c(C)cccc1-2 (stereo not drawn)	0.62
COc1ccc(S(=O)(=O)N(CCC#N)C2CCc3ccccc32)cc1OC (stereo not drawn)	-2
Cc1ccc(-c2cnc3c(-c4ccc(Cl)cc4)cnn3c2N)cc1	2.3
O=C(O)c1cc2n(n1)C(C(F)(F)F)CC(c1ccco1)N2 (stereo not drawn)	-0.34
CCOc1ccc(/C=C/c2nc(-c3cccc(C)c3)no2)cc1OCC	0.92
Cc1ccc(-c2nc(NC(=O)c3ccccc3)sc2C)cc1Cl	0.94
SMILES	Dicer processing
Cc1ccc2ccc(C(Nc3ccccn3)c3cccc(Cl)c3)c(O)c2n1 (stereo not drawn)	16*
CSc1nnc(Sc2c([N+](=O)[O-])nc(C)n2Cc2ccccc2)s1	-0.12
Cc1cccc(-n2ncc3c2ncn2nc(COc4c(C)cccc4C)nc32)c1	0.18
CC1=C(C(=O)OCC2CCCO2)C(c2cccc(Cl)c2)C2=C(CC(C)(C)CC2=O)N1 (stereo not drawn)	0.84
Cc1ccc(-c2cnc3c(-c4ccccc4)cnn3c2N)cc1	1.8
NC(=O)C1CCN(C(=O)Nc2cc3ccccc3s2)CC1	-3.1
CCOC(=O)c1csc(-n2cccc2)n1	2.7
Cc1ccc(C(=O)CC2(O)C(=O)N(Cc3ccccc3C)c3ccc(Cl)cc32)o1 (stereo not drawn)	1.3
O=C(Nc1cccc(Cl)c1)C1Sc2nnc(-c3ccccc3)n2NC1c1ccccc1 (stereo not drawn)	-1
CCN(CC)S(=O)(=O)c1cc(C)cc(S(=O)(=O)c2ccc(Cl)cc2)c1C	0.99
Cc1ccc2oc(-c3cccc(N)c3)nc2c1	1.5
COC(=O)c1cc(OC)c(OC)cc1NC(=O)CCC(=O)O	-0.09
CCOC(=O)n1c(=O)oc2cc(S(=O)(=O)Nc3ccc(C)cc3)ccc21	1.1
C/C(=N\N=C(/C)c1ccc(O)cc1)c1ccc(O)cc1	-1.1
Cc1ccccc1C1=NC(C(F)(F)F)(C(F)(F)F)N=C(N2CCOCC2)O1	-0.79
CSc1sc(Br)c2c1/C(=N/OC(C)=O)CC(C)(C)C2	-0.39
O=C(Oc1nsnc1N1CCOCC1)N1CCOCC1	3.1*
Nc1cc(=O)[nH]c2nnc(SCCc3ccccc3)n12	4.1*
O=C(CN1C2=NCCCN2c2ccccc21)c1ccc(Br)cc1	4*
O=C1NC(c2ccccc2)=N/C1=C/c1ccc(Cl)cc1Cl	0.69
COc1ccc(O)c(C2=NN3C(C2)c2cccc(OC)c2OC3c2ccc(O)c(OC)c2)c1 (stereo not drawn)	0.94
CN(C)/C=C/C(=O)c1cc(Cl)ccc1Cl	-0.56
CCN(CC)C(=O)c1sc2nc3c(cc2c1N)CCCCC3	0.28
CCOC(=O)NC(Nc1ccc(S(=O)(=O)Nc2ccc(OC)nn2)cc1)(C(F)(F)F)C(F)(F)F	-1.1
CN(C)S(=O)(=O)N(CC(=O)Nc1cccnc1)c1ccccc1	0.57
SMILES	Dicer processing
CCOC(=O)/C(C#N)=C/c1cccc(Cl)c1	-0.65
OC1(C(F)(F)F)CC(/C=C/c2ccc3c(c2)OCO3)=NN1 (stereo not drawn)	-0.2
COc1ccc(COC(=O)C2=C(C)NC3=C(C(=O)CCC3)C2c2cc3c(cc2Cl)OCO3)cc1 (stereo not drawn)	4.2*
COc1ccc(N2C(=O)C3CC=CC(C)C3C2=O)cc1 (stereo not drawn)	5.5*
CCOC(=O)C1=C(C)NC2=C(C(=O)CCC2)C1c1ccccc1Br (stereo not drawn)	0.61
Clc1ccc(Cn2c(-c3cncs3)nc3ccccc32)cc1	1.3
CC(C(=O)NNS(=O)(=O)c1cccc(C(F)(F)F)c1)n1nnc(-c2cc(C(F)(F)F)cc(C(F)(F)F)c2)n1 (stereo not drawn)	2.9
COc1ccc(-c2nc(C#N)c(N3CCCCC3)o2)cc1	-0.28
CC1(C(=O)O)C2C=CC3(CN(Cc4ccccc4)C(=O)C31)O2 (stereo not drawn)	2.6
N#CC(=C1SCCS1)c1ccc(Cl)cc1	4.7*
Cc1ccc2c(c1)C(O)(CC(=O)c1ccc3c(c1)OCCO3)C(=O)N2 (stereo not drawn)	0.8
O=S(=O)(c1ccccc1)N1CCSC1c1ccc(Br)cc1 (stereo not drawn)	0.54
